Reference: PubChem BioAssay (Tox21)
Where “and” joins values, the source holds several entries; their conditions need not be identical. Equal values may be shown once. Inconclusive results are not listed. More than one record can exist for a structure, and the calls need not agree. Calls of active or inactive are those of the source. Calls come from the whole dose curve; as a rule, active = well fitted inhibition curve with a large enough effect in the repeat runs; inconclusive = weak or mixed curves; inactive = no such curve, though single readings can be large or run the other way.

molecular target: Cytochrome P450 2C19 (Homo sapiens) (UniProt P33261); experiment: Cytochrome P450 Family 2 Subfamily C Member 19 (CYP2C19) small molecule antagonists: luciferase reporter qHTS assay (AID 1671197); conditions: P450-Glo CYP2C19 enzyme, luciferin luminescence, 1 h; series mostly up to 115 µM; activity change, negative = inhibition: at the top concentration; note: nearly all actives have a fitted effect of over 65% in size
Sequence (P33261 whole entry, looked up): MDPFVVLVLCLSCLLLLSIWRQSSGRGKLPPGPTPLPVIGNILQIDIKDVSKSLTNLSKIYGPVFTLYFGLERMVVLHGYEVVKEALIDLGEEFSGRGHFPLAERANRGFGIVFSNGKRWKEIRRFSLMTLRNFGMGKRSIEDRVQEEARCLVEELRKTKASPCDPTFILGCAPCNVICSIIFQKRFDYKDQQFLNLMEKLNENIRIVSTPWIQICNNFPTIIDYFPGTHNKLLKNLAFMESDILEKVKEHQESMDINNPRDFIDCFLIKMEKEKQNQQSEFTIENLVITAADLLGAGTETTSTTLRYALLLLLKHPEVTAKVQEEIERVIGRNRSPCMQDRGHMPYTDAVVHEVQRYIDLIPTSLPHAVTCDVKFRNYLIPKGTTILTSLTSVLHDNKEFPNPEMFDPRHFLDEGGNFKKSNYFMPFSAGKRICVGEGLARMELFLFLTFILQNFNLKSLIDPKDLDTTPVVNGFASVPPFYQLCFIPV
Source text: National Center for Advancing Translational Sciences [NCATS]
U.S. Environmental Protection Agency [EPA]
National Institutes of Environmental Health Sciences [NIEHS]
National Toxicology Program [NTP]
U.S. Food and Drug Administration [FDA]
Cytochrome P450 (CYP) enzymes are membrane-bound hemeproteins that play a key role in metabolism of drugs and xenobiotics. Evaluation of the effect of chemicals on CYP isozymes is useful to minimize the adverse drug reactions and toxicities in drug development process. Tox21 chemicals were tested for their effect on CYP enzyme activities by using P450-Glo (TM) screening systems (Promega Corporation, Madison, WI). These systems provide a luminescent method containing proluciferin substrates and are converted to luciferin products by CYP isozymes. The luciferin products formed are detected with a luciferin detection reagent, and the amount of light produced is proportional to CYP activity. P450-Glo (TM) CYP2C19 screening system (Catalog. No. V9880) was used to detect the compounds that interfere in CYP2C19 activity. The positive control compound used for CYP2C19 assay is ketoconazole (Sigma-Aldrich, St. Louis, MO).
Tox21 Assay Protocol Summary:
Two ul of enzyme-substrate mix was dispensed into medium binding white/solid 1536-well plates (Greiner Bio-One North America Inc., Monroe, NC) using a BioRaptr Flying Reagent Dispenser (FRD, Beckman Coulter, Brea, CA). Compounds dissolved in DMSO and positive control (ketoconazole) were transferred to the assay plates at 23 nl using a Pintool station (Wako, San Diego, CA). The assay plates were incubated at room temperature for 10 min. Then 2 ul of NADPH regeneration solution was added to each well of the assay plates using an FRD and incubated at 37C for 1 h. The reaction was stopped by adding 4 ul of detection reagent using an FRD and after 20 min incubation at room temperature the luminescence signal was measured using a ViewLux plate reader (Perkin Elmer, Shelton, CT). Data were expressed as relative luminescence units.
% is set by controls: 0 for no effect and ±100 for the full control effect; potency is the fitted concentration of half-maximal effect.

Q: Which Potency does the source give for C=CCNCC=C here?
A: 39.8 µM (active)

Q: Which Potency does the source give for CCCN1C=CN(C)C1 here?
A: inactive

Q: Which Potency does the source give for Cc1ccc(C(C)(C)C)c(O)c1 here?
A: 30.7 µM (active) and 39.9 µM (active)

Q: How did the Potency turn out when C[N+](C)(C)CCO was run?
A: inactive

Q: For COC(=O)CC(=O)OC, which Potency is on record?
A: 41.6 µM (active) and inactive

Q: For COC(=O)c1ccc(C)cc1, which Potency is on record?
A: inactive

Q: Which Potency does the source give for CC(=O)Oc1ccc(C(c2ccc(OC(C)=O)cc2)c2ccccn2)cc1 here?
A: 7.92 µM (active) and 24.5 µM (active)

Q: Which Potency does the source give for CCOC(=O)C(C)Oc1ccc(Oc2cnc3cc(Cl)ccc3n2)cc1 (stereo not given) here?
A: 33.3 µM (active)

Q: Which Potency does the source give for CC(C)[C@@H]1CC[C@@H](C)CC1=O here?
A: 31.7 µM (active) and inactive

Q: With CC[C@]12CCCN3CCc4c(n(c5ccccc45)[C@@](O)(C(=O)OC)C1)[C@@H]32 as the compound, how does the Potency read?
A: 71 µM (active) and inactive

Q: Which Potency does the source give for IC(I)I here?
A: 39.9 µM (active) and 89.4 µM (active)

Q: CCC/C=C/C=O was tested. Which Potency did it give?
A: 19.5 µM (active)

Q: Which Potency does the source give for CCCCCCCCCCCCCO here?
A: 71.8 µM (active) and 36.9 µM (active)

Q: For ClC/C=C/CCl, which Potency is on record?
A: inactive

Q: How did the Potency turn out when C1COCCN1 was run?
A: inactive

Q: CCCCCCC(C)O (stereo not given) was tested. Which “activity change, negative = inhibition” value did it give?
A: -26% (inactive)

Q: With c1ccc2cc3ccccc3cc2c1 as the compound, how does the Potency read?
A: 41.2 µM (active) and 79.6 µM (active)

Q: How did the activity change, negative = inhibition turn out when O=[Se](O)O was run?
A: -23.6% [at 23.6 µM] (inactive)

Q: And the Potency?
A: 56.5 µM (active)

Q: Which Potency does the source give for Cc1ccc(N)c([N+](=O)[O-])c1 here?
A: 39.4 µM (active)

Q: Which Potency does the source give for COC(=O)C(C)Oc1ccc(Oc2ncc(C(F)(F)F)cc2Cl)cc1 (stereo not given) here?
A: 40.4 µM (active) and 39.9 µM (active)

Q: CCCCCCCCCCCCO was tested. Which Potency did it give?
A: 31.3 µM (active)

Q: C=CN1CCCC1=O was tested. Which “activity change, negative = inhibition” value did it give?
A: -0.441% (inactive)

Q: For C=CC(C)(O)CCC=C(C)C (stereo not given), which “activity change, negative = inhibition” value is on record?
A: -23.5% (inactive)

Q: How did the Potency turn out when Clc1ccc(Sc2cc(Cl)c(Cl)cc2Cl)cc1 was run?
A: 6.92 µM (active) and 3.17 µM (active)

Q: With CCC(=O)O[C@H]1[C@H](O[C@@H]2[C@@H](C)[C@H](O[C@H]3C[C@@](C)(OC)[C@@H](O)[C@H](C)O3)[C@@H](C)C(=O)O[C@H](CC)[C@@](C)(O)[C@H](O)[C@@H](C)C(=O)[C@H](C)C[C@@]2(C)O)O[C@H](C)C[C@@H]1N(C)C as the compound, how does the Potency read?
A: 47.1 µM (active) and inactive

Q: C=C[C@@]1(C)CC(=O)[C@]2(O)[C@@]3(C)[C@@H](O)CCC(C)(C)[C@@H]3[C@H](O)[C@H](OC(C)=O)[C@@]2(C)O1 was tested. Which Potency did it give?
A: 39.9 µM (active)

Q: With CC(=O)Oc1c(C)c(C)c2c(c1C)CC[C@@](C)(CCC[C@H](C)CCC[C@H](C)CCCC(C)C)O2 as the compound, how does the Potency read?
A: inactive

Q: How did the Potency turn out when Nc1ccc2c(c1)C(=O)c1ccccc1C2=O was run?
A: 8.78 µM (active) and 35.6 µM (active)

Q: CC(C)(C)c1cccc(C(C)(C)C)c1O was tested. Which Potency did it give?
A: 55.1 µM (active) and inactive

Q: OCCNCCO was tested. Which Potency did it give?
A: inactive

Q: With O=C(O)c1cc(=O)[nH]c(=O)[nH]1 as the compound, how does the Potency read?
A: 40 µM (active) and inactive

Q: Oc1c(Cl)ccc(Cl)c1Cl was tested. Which Potency did it give?
A: 79.5 µM (active) and inactive

Q: Which Potency does the source give for c1ccc2c(c1)[nH]c1ccccc12 here?
A: 7.83 µM (active) and 7.96 µM (active)

Q: How did the Potency turn out when Nc1cc(Cl)c(N)c(Cl)c1 was run?
A: 8.86 µM (active) and 71 µM (active)

Q: For C[C@]12CC[C@@H]3c4ccc(O)cc4CC[C@H]3[C@@H]1CC[C@H]2O, which Potency is on record?
A: 4.06 µM (active) and 17.8 µM (active)

Q: For CC(C)=CCO, which Potency is on record?
A: inactive

Q: With NCCOCCO as the compound, how does the “activity change, negative = inhibition” value read?
A: -24.8% (inactive)

Q: Which Potency does the source give for CCCCCC1C(=O)CCC1CC(=O)OC (stereo not given) here?
A: 993 nM (active) and 3.56 µM (active)

Q: Which Potency does the source give for Nc1cc([N+](=O)[O-])ccc1C(=O)O here?
A: inactive
